# Test results: the supplement of paper PMC11417369
# Over roughly 25,000 sequences, “ln(normalized median fluorescence intensity)” has its median near 9.7; the highest 2% begin near 11. For the sample, the highest values were picked, then their nearest neighbours and some sequences at random.
# System: PfAP2-HC AP2 domain (GST-tagged)
# Test: gcPBM binding intensity (ln(normalized median fluorescence intensity)); higher = stronger DNA binding
# Method in brief: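 The highest Masliner-normalised natural-log median intensity across replicate spots of either probe orientation is reported as binding intensity. GST-tagged P. falciparum DNA-binding domains expressed in E. coli were applied for 1 h to an Agilent 4 × 180k array of primer-extended double-stranded 36-bp intergenic genomic probes plus negative controls, and bound protein was detected with Alexa488 anti-GST antibody and scanned at 488 nm.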
row,Sequence,gcPBM binding intensity (ln)
1,AACGTCTTTTTTTTTTTTTTTCTTTTTTTTTTTATT [CACACA_negctrl_site303],9.86
2,AAGTAAAATAAGTATACACACATAAATATATATATA [CACACA_site685],10.1
3,TATAAACACCCATATAAACACACATATAAACCAACA [CACACA_site8790],10
4,AAAAAAAACGGACACACACACATACCCATACATACA [CACACA_site5574],10.5
5,ATTCTATATATATAAACACACAAATATTTTTATATA [CACACA_site1677],9.65
6,TATATATAATACAGTATGCACTATTTTTATTAAAAA,9.41
7,AAATGGGTTTATTTAACACACAAAAGAAAAAATATA [CACACA_site1938],9.77
8,AAAGATGATAAAATATGTACACACAGTTTATACATT [XGTACX_site8703],9.95
9,AAAAATTATGGACACACACACATATATATATATATT [CACACA_site4717],10.3
10,TTTTTGTTACCTATTGTGCACTTCATATAAATTAAA,9.74
11,AAACAATTTTTTAAAAGTACTTGAAAATTGTGAAAT [XGTACX_site2461],9.63
12,AATTTCAAATTGTATGTGCACATGTAGAAGTACTTT,9.85
13,ATATTTGTAATTATTAAACACACACTAATTATATAT [CACACA_site8803],9.9
14,AACTTGTATTTATACACACACACACTAGCTTTTTTT [CACACA_site5132],10.4
15,AAAAAACAGACATACACACACACACCCATATATATA [CACACA_site3392],10.8
16,TTCAAAAATATATAATGTACACAAATATAAAAGAAT [XGTACX_site1944],9.81
17,CATATACACGAACACACACACATATATATATATATA [CACACA_site4437],10.5
18,AATTTTTTATTAAACACACAAACATATATATATATA [CACACA_site1937],9.66
19,ACGATATTTTTGGTGACACACATATATATATATATA [CACACA_site126],9.8
20,AAATTTGGCAGACACACACACACACGCACACGCACA [CACACA_site6423],11.5
21,AAAAGATAATTATGCACACACACACCCCCACCCAAC [CACACA_site2570],10.9
22,CAACATTTGAGACACACACACATACAAACAAACAAA [CACACA_site7538],11.2
23,AAAAAAAAAAAAATGTGTACATACATATATTTATAT [XGTACX_site3076],9.74

row,Sequence,gcPBM binding intensity (ln)
1,TTAATACCCGGACACACACACACAAAATAAAATACA [CACACA_site4296],10.6
2,ATTCAATAAACGTATTGTACAAAAGAACGATATATT [XGTACX_site2533],9.78
3,AAACTATTCACTATAATACATTAGAAGTGAATAAAA [TGCATGCA_negctrl_site498],9.64
4,AAAACAAATGCTTAAAGTACTTATTATTTTTCTTTT [XGTACX_site6324],9.57
5,TTTTTTTTGTGTTCAAGTACAAAATTTTAAAGGTCA [XGTACX_site4011],9.26
6,TACCCACTAAAATACACACACACACCCACATATATA [CACACA_site6141],10.4
7,AGCACAGACGGACACACACACATATATATATATATA [CACACA_site4341],10.8
8,TATAAACACCCATATAAACACACATACATACATACA [CACACA_site8791],10.2
9,CATACACCCATACATACACACATACATATATATATA [CACACA_site8591],9.98
10,AAGGATATAACATACACACACACACCCATATATATA [CACACA_site4142],11.1
11,AATCCTTACGAACACACACACACGAATAAATAAAAA [CACACA_site6363],10.8
12,ACTCATAAAAATAGATGTACTTTAATAATTTGATTT [XGTACX_site8763],9.48
13,TTTATTAATAAACACACACACACACCCAAAATAAAA [CACACA_site7966],11
14,ATATAAGAAAAGCACACACACACAAAAAAAAAAAAA [CACACA_site2827],11.1
15,AATATATATTAAATATGTACTTATTTTTTGGTTGCT [XGTACX_site3613],9.63
16,AATAAATAAAAATTATGTACATATATAAAAAATACA [XGTACX_site8581],9.82
17,GCAAAATAAAGAAGCACACAAAAATGAAATATATAT [CACACA_site3651],9.96
18,AATAAATATATATTCACACACAAACATATATATATA [CACACA_site4023],10
19,CACAGATAAATTAACACACACACACCGATATATATA [CACACA_site6049],10.5
20,TGGGATAGATCATTTACACACACAAAAAAAAAAAAA [CACACA_site2140],9.89
21,TATTTATTGTGATACTTATATTACTTAATGATTAAA [CACACA_negctrl_site676],9.41
22,ACGTTAAAAACAAGTTGTACACAATAAATTATTCTT [XGTACX_site6321],9.75
23,TAAATCCGTTTGATGGGTACATACATACATACATAT [XGTACX_site8889],9.73

row,Sequence,gcPBM binding intensity (ln)
1,AAAAAAAAAATATACACACACACATACACATAAATA [CACACA_site3808],10.4
2,AAAAATTTTTTTTCATTTGTTTTTATTCCGTAAAAA [CACACA_negctrl_site1217],9.17
3,TATATATCAATATACACACACACATATTTATTTATA [CACACA_site6858],10.4
4,TATTTTGTTCTTTCCACACACAAATACAGATATTGT [CACACA_site6097],10.1
5,GACATATTCCCCCCCACACACACACCCACATACATA [CACACA_site2302],11.1
6,AAACCGTGGGAGCACACACACACACCCACCCATATA [CACACA_site332],10.4
7,TATATATATATAGACACACACACACCCATATATATA [CACACA_site4117],10.9
8,AAAATCACAAAACACACACACACAAAAAAAAAAAAA [CACACA_site1443],10.5
9,TGCTATTTTTTCCTTTTTTTGTATCACAATCATATA [CACACA_negctrl_site1576],9.74
10,TTTCTAAGAAAAAAAAAAAAAAAAAAAAAGATACAA [GTGCAC_negctrl_site525],9.24
11,AAAAAAAAAAAAAACACACACACACCCATAAATATA [CACACA_site151],11.2
12,AAATATAAAGTGCACACACACAAAAAAAGAAAAAAA [CACACA_site6452],10.2
13,TTTTACATATATATATGTACGAAAATGAAAAGGTCA [XGTACX_site5576],9.59
14,AAAAAAAAAAAGAAGGAAACATTTGACCAAAAATAT [GTGCAC_negctrl_site404],9.58
15,CATATACACGAACACACACACACACGCACAAAAAAA [CACACA_site6376],10.6
16,TACAAACACCCATATACACACAAAAAAAAAATAAAA [CACACA_site5421],9.94
17,AAAAAAAAAAAAAACACACACATACAGACAAAAATG [CACACA_site83],11.5
18,TAATAATAAAAATAAACACACATATATCTGTATTTA [CACACA_site5572],9.74
19,ATAATATATGAAAAAACGATTTTTTCATTTTAAATA [XGTACX_negctrl_site146],9.51
20,ACATATAAATATTGTGTGCACACACATAATATATAT,11.3
21,CAATATAAAAGACACACACACAAACATATATTTATA [CACACA_site7697],11.3
22,AAATATTTATACCACACACACATACCTCTATTTGTA [CACACA_site6957],10.7
23,AAAATAATGTATATAGTGCAAATGAAAACGAAAAAA [GTGCAC_site9455],10.1

row,Sequence,gcPBM binding intensity (ln)
1,ATAATGTAAAATAAATGTACGCAATATATAAAAAAT [XGTACX_site5747],10.1
2,GTAGACTGAAACCACACACACATATATAAATATATT [CACACA_site6433],10.4
3,AAATAAATGAAACACACACACACAAAAAAAAAAAAC [CACACA_site2625],10.9
4,TTATATTATAGACACACACACAAAAAAAAAAAAAAA [CACACA_site3816],10.1
5,AAAAAAAAAAAAAACACACACACACCCACATATACA [CACACA_site2663],10.6
6,TAAATAAATAAAAAAACACACATATATATATATATA [CACACA_site4029],10
7,CATACATACAGACACACACACATATAAATACATACA [CACACA_site6533],10.3
8,CAAATACATGGACACACACACATATACAGATATATA [CACACA_site5854],10.9
9,TATAAAAATAAGCACACACACAAATATATATTTATT [CACACA_site922],10.3
10,AATAGAATAATCCTTACACACACACCCACACGAATA [CACACA_site8053],10.4
11,AACACATACAGACACACACACAAAAAAAAAAAAAAA [CACACA_site6322],10.9
12,ATTTGGCAGAAACACACACACACACCCACCCACATA [CACACA_site589],10.5
13,TTATATATATATGTATGTACTTATAACTTTTATTAG [XGTACX_site3190],9.6
14,AAAAAAAACAAACACACACACAAATATTTATATATT [CACACA_site436],10.5
15,TAAAATATAAAACACACACACATATATATATATATT [CACACA_site224],10.3
16,AAAAAAAAAAAAAAAACACACATACACGCACGCACA [CACACA_site7569],10.8
17,ATGATTATACAAAATATACACACGTGGACACAAATA [CACACA_site8304],10.3
18,CTAATCGTGCACAACTGTACATTTGTCAAGGGCAAT [XGTACX_site8662],9.62
19,ATAGTATACAGACACACACACACACGGATATAAATA [CACACA_site6914],10.6
20,ATATAGTATAATAAAAGTACATTTTGATTTTTTCTC [XGTACX_site1797],9.61
21,GTAAAAATAAAAACTGGTACACAAGTTGTTATAAAA [XGTACX_site502],9.76
